Source: PubChem
PME-1 primary = blocks human protein phosphatase methylesterase 1. inhibition, % at 5.9 µM. Q9Y570. 320,000 tested, 0.53% active. recombinant PME-1, FP-Rh probe fluorescence polarization;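 active = inhibition above the campaign mean of all compounds plus 3 SD, cut at about 26% in these data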;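 note: competitive labeling of PME-1 active site by serine hydrolase directed probe; 0% = PME-1 with DMSO and 100% = wells lacking PME-1 enzyme; inhibitors block probe labeling so polarization falls and inhibition rises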
LYPLA1 inh = blocks human lysophospholipase 1, a PME1 counter-screen | AID 2174 | inhibition, % at 5.9 µM | 320,000 tested, 0.16% active | recombinant LYPLA1, FP-Rh probe fluorescence polarization;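 active = inhibition above the mean of all tested compounds plus 3 SD, set per campaign, cut at about 14% in these data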;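 note: inhibitors block serine hydrolase probe labeling of LYPLA1 so polarization falls; 0% = enzyme with DMSO and 100% = wells lacking LYPLA1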
Target sequence (O75608 whole entry, looked up): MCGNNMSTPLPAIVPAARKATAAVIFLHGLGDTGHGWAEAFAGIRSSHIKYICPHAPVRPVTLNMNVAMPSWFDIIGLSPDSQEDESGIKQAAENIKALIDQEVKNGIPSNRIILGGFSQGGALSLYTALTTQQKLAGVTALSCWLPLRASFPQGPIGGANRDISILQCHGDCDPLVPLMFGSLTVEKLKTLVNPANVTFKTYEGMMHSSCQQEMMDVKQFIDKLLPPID
LYPLA2 counter = blocks human lysophospholipase 2, a PME1 counter-screen. O95372. recombinant LYPLA2, FP-Rh probe fluorescence polarization. inhibition, % at 5.9 µM. 320,000 tested, 0.38% active;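 active = inhibition above the screen-wide mean plus 3 SD, limit set per campaign, cut at about 26% in these data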;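 note: 0% = LYPLA2 with DMSO and 100% = wells lacking LYPLA2 enzyme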
Target sequence (O95372 whole entry, looked up): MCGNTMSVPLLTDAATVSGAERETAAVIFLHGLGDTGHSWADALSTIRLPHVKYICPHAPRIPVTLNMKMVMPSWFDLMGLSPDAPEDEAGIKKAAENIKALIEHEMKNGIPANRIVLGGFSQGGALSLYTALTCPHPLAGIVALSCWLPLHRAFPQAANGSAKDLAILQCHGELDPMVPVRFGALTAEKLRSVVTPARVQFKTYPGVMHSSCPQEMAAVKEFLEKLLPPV
Fam108B inh = Fam108B inhibition, counter-screen for RBBP9 inhibitors. recombinant Fam108B, FP-Rh probe fluorescence polarization. inhibition, % at 9.51 µM. AID 1947. 300,000 tested, 0.33% active;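 active = inhibition above the screen mean inhibition plus 3 SD, computed separately per campaign, cut at about 18% in these data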;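 note: inhibitors lower polarization as less probe binds the enzyme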
PREPL inhibitor = inhibits the human prolyl oligopeptidase-like enzyme | inhibition, % at 5.96 µM | recombinant PREPL, fluorescence polarization activity-based probe | 320,000 tested, 0.68% active; in the data active = inhibition above about 43%;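 note: 0% = enzyme with DMSO and 100% = wells lacking enzyme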
LYPLA2 confirm = LYPLA2 (human) inhibition, confirmation counter-screen; inhibition, % at 5.9 µM; shares compounds with LYPLA2 counter; 1,100 tested, 72% active; AID 2232; recombinant LYPLA2, FP-Rh probe fluorescence polarization;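 active = mean inhibition across replicates above the hit cutoff set in the primary screen, cut at about 26% in these data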;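 note: blocked labeling of the enzyme by serine hydrolase FP-Rh probe lowers polarization; 0% = enzyme with DMSO and 100% = wells lacking LYPLA2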
LYPLA2 gel ABPP = blocks human acyl-protein thioesterase 2 in gel ABPP; rhLYPLA2 in mouse brain proteome, gel ABPP FP-Rh; 150 tested, 30% active; inhibition, % at 20 µM; shares compounds with LYPLA2 counter;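 active = inhibition of LYPLA2 enzyme probe labeling above about 50%, limit read from the data; inactive = inhibition below that limit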;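 note: loss of FP-Rh probe labeling of the LYPLA2 gel band measured as band density; 0% = DMSO only control band and 100% = blank gel background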
Active calls of the source: *. Sampled rows, rich in hits. Any-hit rate of the full collection: about 1.3%.

How did CCOC(=O)c1ccc(N2C(=O)C(O)=C(C(C)=O)C2c2ccc([N+](=O)[O-])cc2)cc1 (configuration not stated) do in these assays?
PME-1 primary: -5; LYPLA1 inh: -3; LYPLA2 counter: -6; Fam108B inh: 6; PREPL inhibitor: 13

Results for O=c1cc(N2CCCCC2)c(-c2ccccc2)nn1Cc1ccc(Cl)cc1 ?
PME-1 primary: 8; LYPLA1 inh: -2; LYPLA2 counter: 2; Fam108B inh: 0; PREPL inhibitor: 5

Results for CCOc1ccc(S(=O)(=O)N2CCCCC2)cc1NC(=O)CN1C(=O)NC(C)(c2ccc(C)cc2)C1=O (configuration not stated) ?
PME-1 primary: 16; LYPLA1 inh: -6; LYPLA2 counter: -3; Fam108B inh: 2; PREPL inhibitor: -50

What do the screens show for `CNC(=S)Nc1ccc(N2CCN(c3ccc(C(F)(F)F)cn3)CC2)nc1`?
PME-1 primary: 2; LYPLA1 inh: 8; LYPLA2 counter: 54*; Fam108B inh: 1; PREPL inhibitor: 20; LYPLA2 confirm: 65*; LYPLA2 gel ABPP: 19

What do the screens show for `CCCC(C)NC(=O)COC(=O)c1cccc(NS(C)(=O)=O)c1` (configuration not stated)?
PME-1 primary: -3; LYPLA1 inh: -2; LYPLA2 counter: -3; Fam108B inh: -4; PREPL inhibitor: -3

What do the screens show for `COc1cccc(NC(=O)COC(=O)c2c(-c3ccccc3)noc2C)c1`?
PME-1 primary: -4; LYPLA1 inh: -2; LYPLA2 counter: 28*; Fam108B inh: -1; PREPL inhibitor: 2; LYPLA2 confirm: 21

What do the screens show for `O=C(Nc1ccc(N2CCN(C(=O)c3ccc(Cl)cc3)CC2)cc1)c1cccs1`?
PME-1 primary: 5; LYPLA1 inh: -1; LYPLA2 counter: 29*; Fam108B inh: 0; PREPL inhibitor: 10; LYPLA2 confirm: 27*

What do the screens show for `CC1CN(C(=O)CCC(=O)N2CCN(c3cccc(C(F)(F)F)c3)CC2)c2ccccc2O1` (configuration not stated)?
PME-1 primary: 6; LYPLA1 inh: 12; LYPLA2 counter: 59*; Fam108B inh: 4; PREPL inhibitor: 12; LYPLA2 confirm: 59*; LYPLA2 gel ABPP: 44

How did COc1cc(NC(=O)CNC(=O)Cn2ccc3ccccc3c2=O)cc(OC)c1OC do in these assays?
PME-1 primary: -7; LYPLA1 inh: 2; LYPLA2 counter: 5; Fam108B inh: 0; PREPL inhibitor: 0

What do the screens show for `CCc1ccc(OCC(O)CN2CCC(CN3C(=O)c4cccc5cccc(c45)C3=O)CC2)cc1` (configuration not stated)?
PME-1 primary: 5; LYPLA1 inh: -3; LYPLA2 counter: 29*; Fam108B inh: -1; PREPL inhibitor: -20; LYPLA2 confirm: 29*

What do the screens show for `COC1CCN(C(=O)C2CCC(=O)N(CCc3cccc(F)c3)C2)CC1` (configuration not stated)?
PME-1 primary: 0; LYPLA1 inh: -1; LYPLA2 counter: 1; Fam108B inh: 0; PREPL inhibitor: 2

How did Cn1cccc1C(=O)NC(=O)COC(=O)c1cc(S(=O)(=O)N2CCCCC2)ccc1Cl do in these assays?
PME-1 primary: 4; LYPLA1 inh: -1; LYPLA2 counter: -4; Fam108B inh: -2; PREPL inhibitor: 0

Results for CC(C)(C)C(=O)Nc1ccc(C(=O)Nc2cccc(Oc3ccc(C(=O)O)c(C(=O)O)c3)c2)cc1 ?
PME-1 primary: -8; LYPLA1 inh: 2; LYPLA2 counter: 31*; Fam108B inh: -3; PREPL inhibitor: 0; LYPLA2 confirm: 21

How did Cc1ccc2c(c1)C1C=CCC1C(C(=O)NCCCN1CCOCC1)N2 (configuration not stated) do in these assays?
PME-1 primary: -3; LYPLA1 inh: 0; LYPLA2 counter: 0; Fam108B inh: 1; PREPL inhibitor: 18

How did Cc1ccc(C(c2cc(Br)ccc2O)N2CCSCC2)cc1 (configuration not stated) do in these assays?
PME-1 primary: -3; LYPLA1 inh: -3; LYPLA2 counter: -2; Fam108B inh: -3; PREPL inhibitor: -7

Results for O=C(Nc1ccc2oc(-c3ccncc3)nc2c1)c1ccc2c(c1)OCCO2 ?
PME-1 primary: -9; LYPLA1 inh: 9; LYPLA2 counter: 28*; Fam108B inh: -10; PREPL inhibitor: 19; LYPLA2 confirm: 24

How did CCOc1ccc(NC(=O)C2CC(=O)N(CC)C(=Nc3ccc4c(c3)OCO4)S2)cc1 (configuration not stated) do in these assays?
PME-1 primary: 1; LYPLA1 inh: 2; LYPLA2 counter: 5; Fam108B inh: 7; PREPL inhibitor: 21

How did Cn1c(=O)c2c(ncn2CC(=O)N/N=C/C(Br)=C/c2ccccc2)n(C)c1=O do in these assays?
PME-1 primary: -4; LYPLA1 inh: -1; LYPLA2 counter: 27*; Fam108B inh: 1; PREPL inhibitor: 18; LYPLA2 confirm: 39*

Results for Cc1nc(C(=O)NCc2ccccc2)sc1C1(C)CC(c2cccc([N+](=O)[O-])c2)=NO1 (configuration not stated) ?
PME-1 primary: -3; LYPLA1 inh: -4; LYPLA2 counter: 14; Fam108B inh: -1; PREPL inhibitor: -9

How did O=C(CSc1nc2nccnc2c(=O)n1Cc1cccs1)Nc1ccccc1 do in these assays?
PME-1 primary: -2; LYPLA1 inh: -7; LYPLA2 counter: 4; Fam108B inh: -1; PREPL inhibitor: -4

How did Cc1cccc(C(=O)OCc2cncs2)c1 do in these assays?
PME-1 primary: 4; LYPLA1 inh: 2; LYPLA2 counter: -3; Fam108B inh: -2; PREPL inhibitor: -4

What do the screens show for `COc1cccc(S(=O)(=O)NCc2ccc(C(=O)N3CCN(Cc4ccccc4)CC3)cc2)c1`?
PME-1 primary: 3; LYPLA1 inh: 2; LYPLA2 counter: 43*; Fam108B inh: 4; PREPL inhibitor: 8; LYPLA2 confirm: 49*

How did O=C(COC(=O)/C=C/c1cc(Br)ccc1F)NC1CC1 do in these assays?
PREPL inhibitor: 11

How did Cc1ccc(-c2cc(C(=O)NCc3ccccn3)c3ccccc3n2)cc1C do in these assays?
PME-1 primary: -6; LYPLA1 inh: 1; LYPLA2 counter: 7; Fam108B inh: -4; PREPL inhibitor: -5

What do the screens show for `O=C(Nc1cccc(Oc2ccc(C(=O)O)c(C(=O)O)c2)c1)c1ccc(-c2ccccc2)cc1`?
PME-1 primary: -21; LYPLA1 inh: -1; LYPLA2 counter: 54*; Fam108B inh: -15; PREPL inhibitor: -9; LYPLA2 confirm: 40*

What do the screens show for `Cc1ccc(/C=N/Nc2ccc(C(=O)O)cc2)o1`?
PME-1 primary: -4; LYPLA1 inh: 2; LYPLA2 counter: -1; Fam108B inh: 2; PREPL inhibitor: 9

What do the screens show for `C=CCOc1ccc(Br)cc1CNC(C)(C)CO`?
PME-1 primary: 3; LYPLA1 inh: 1; LYPLA2 counter: 11; Fam108B inh: 2; PREPL inhibitor: 24

Results for O=[N+]([O-])c1ccc(Sc2ccccc2Cl)nc1 ?
PME-1 primary: -1; LYPLA1 inh: 4; LYPLA2 counter: 45*; Fam108B inh: 3; PREPL inhibitor: 15; LYPLA2 confirm: 48*
